# Shown are actives, neighbours in structure and some others; about 18% of the full set was active somewhere.
# DT40 TDP1 no CPT: qHTS for Inhibitors of human tyrosyl-DNA phosphodiesterase 1 (TDP1): qHTS in cells in absence of CPT. Potency, µM (series often up to 46.2 µM), actives largely listed as inhibitors. 420,000 compounds, 15% hits. DT40 Tdp1-/- hTDP1 cells, no CPT, ATP luminescence, 48 h. AID 686978, 2013; note: nearly all actives have a fitted effect of over 55% in size
#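 Compound effects on proliferation are scored in DT40 Tdp1-/-;hTDP1 cells in the absence of CPT. ATP levels (CellTiter-Glo luminescence) are recorded after a ≥48 hr, 37 °C incubation.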
# Gal4-VP16 FLuc: inhibits Gal4-VP16 luciferase reporter, ROR gamma counter-screen. Drosophila S2 Gal4-VP16 UAS-luciferase, luminescence, 20 h. 310,000 compounds, 3.5% hits. Potency, µM (top dose mostly 53.6 µM), usual class: inhibitors;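 note: Gal4-VP16 expression switched on by copper sulfate through the metallothionein promoter; nearly all actives have a fitted effect of over 50% in size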
# RORgamma inh: ROR gamma (mouse) transcription inhibition; Drosophila S2 Gal4-RORgamma UAS-luciferase reporter, 20 h; Potency, µM (top dose mostly 53.6 µM), hits mostly inhibitors; 310,000 compounds, 5.4% hits; P51450; note: nearly all actives have a fitted effect of over 60% in size
# Target sequence (P51450 whole entry, looked up, the tested form may be a part): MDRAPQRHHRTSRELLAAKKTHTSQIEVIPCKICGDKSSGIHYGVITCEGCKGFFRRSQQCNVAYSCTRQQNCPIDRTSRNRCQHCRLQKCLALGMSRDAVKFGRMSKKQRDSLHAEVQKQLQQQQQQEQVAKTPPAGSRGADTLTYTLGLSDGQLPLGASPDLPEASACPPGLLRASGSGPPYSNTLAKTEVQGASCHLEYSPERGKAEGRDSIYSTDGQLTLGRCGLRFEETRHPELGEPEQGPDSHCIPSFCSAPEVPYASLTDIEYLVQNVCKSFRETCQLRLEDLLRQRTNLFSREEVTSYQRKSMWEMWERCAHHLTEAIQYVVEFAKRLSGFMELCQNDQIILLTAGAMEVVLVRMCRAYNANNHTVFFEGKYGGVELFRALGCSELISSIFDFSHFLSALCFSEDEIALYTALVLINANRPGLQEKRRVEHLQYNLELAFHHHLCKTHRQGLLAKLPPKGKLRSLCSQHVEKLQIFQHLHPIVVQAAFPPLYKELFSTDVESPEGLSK
#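 ROR gamma transcriptional activity was tracked as Gal4-UAS luciferase output in stably transfected Drosophila Schneider cells, with compound added 1 hr before 700 uM copper sulfate induction and a 20 hr ambient-temperature incubation.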
# DT40 TDP1 CPT: DT40-hTDP1 cell growth loss with CPT; chicken DT40 Tdp1-/-;hTDP1 cells + 20 nM CPT, ATP luminescence, 48 h; AID 686979; Potency, µM (highest dose often 46.2 µM), hits mostly inhibitors; 420,000 compounds, 12% hits; note: nearly all actives have a fitted effect of over 55% in size
#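 Chicken DT40 Tdp1-/- cells complemented with human TDP1, 400 cells/well, exposed to compounds plus 20 nM camptothecin for at least 48 h at 37 C; viability read as ATP content by CellTiter-Glo luminescence.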
# IL-1B inflam inh: blocks inflammasome-driven IL-1 beta release | 360,000 compounds, 4.7% hits | THP-1 LPS/ATP IL-1B secretion, AlphaLISA, 16 h; hits give low values | activity change, % at 57.5 µM | AID 743279; in the data active = activity change below about -50%; inconclusive = mostly about -30% to -49%
#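 THP-1 cells pretreated 1 hr with compounds (up to 57.5 uM final), then stimulated with LPS (250 ng/mL final) plus ATP (1.25 mM final); secreted IL-1B measured by AlphaLISA after 16 hr, decreased signal indicating inhibition.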
# LDHA block: LDHA (human) enzyme inhibition | P00338 | 480,000 compounds, 0.15% hits | purified LDHA, NADH/diaphorase-resazurin fluorescence; hits give low values | activity change, % (values are at about 110 or 230 µM); in the data active = activity change below about -30%; inconclusive = mostly about -25% to -30%
#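 Resorufin fluorescence (ex540/em590), read at 0 and 20 min after diaphorase/resazurin addition, reports the NADH left after a 5 min room-temperature reaction of 2 nM human LDH5 with 0.06 mM NADH and 0.2 mM pyruvate.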
# Numbers stand for hits; n = inactive; u = inconclusive; x = not tested or not shown. Unless noted, calls come from the whole dose curve; as a rule, active = well fitted curve in the direction sought with a large enough effect; inconclusive = small, poorly fitted or top-dose-only effect, or another doubt; inactive = no such curve, though single readings can be large; an effect the other way counts as inactive or inconclusive.
SMILES,DT40 TDP1 no CPT,Gal4-VP16 FLuc,RORgamma inh,DT40 TDP1 CPT,IL-1B inflam inh,LDHA block
Fc1ccc(Cn2cc(C(=S)N3CCOCC3)c3ccccc32)cc1,u,u,8.9µM,u,n,n
O=C(Oc1ccc(F)cc1)c1cccnc1,n,n,n,n,n,n
Cc1ccc(S(=O)(=O)NCC(c2ccc3c(c2)OCO3)N2CCN(c3ccccc3)CC2)cc1 (stereo unspecified),u,x,x,u,n,n
CCCCCCNC(=O)CCc1c(C)nc2nc(-c3cc(OC)cc(OC)c3)nn2c1C,16µM,x,x,u,x,n
CCn1c(=NC(=O)C2COc3ccccc3O2)sc2c(C)ccc(OC)c21 (stereo unspecified),12µM,u,n,21µM,n,n
O=C1CSc2ccc(C(=O)Nc3ccccc3O)cc2N1,x,x,x,x,x,n
O=C(/C=C/c1ccccc1O)c1ccc(Cl)cc1,23.1µM,u,u,20.6µM,u,n
O=c1oc2ccccc2cc1S(=O)(=O)N1CCc2ccccc2C1,x,x,x,x,x,n
COc1cccc2c1C(=N)c1c(O)c3c(c(O)c1C2=O)CC(O)(C(C)=O)CC3OC1CC(N)C(O)C(C)O1 (stereo unspecified),0.18µM,x,x,0.16µM,-102,n
COC(=O)COc1ccc(C2NC(=O)NC(c3ccccc3)=C2C(C)=O)cc1OC (stereo unspecified),n,n,n,n,n,n
CC(C)C(NC(=O)c1nn(C)c(=O)c2ccccc12)c1ccc2c(c1)OCCCO2 (stereo unspecified),x,x,x,x,x,n
CCOC(=O)N1CCN(C(=O)CSCC(=O)Nc2nc(-c3ccc4c(c3)OCO4)cs2)CC1,20.6µM,n,u,20.6µM,u,n
CCOC(=O)C1=C(CN2CCN(c3cc(C)ccc3C)CC2)NC(=O)NC1c1ccccc1 (stereo unspecified),18µM,x,x,u,x,n
O=C(CSc1cn(CC(=O)N2CCCCC2)c2ccccc12)Nc1ccc(C(F)(F)F)cc1,n,x,x,n,x,n
COc1ccc(CC2(CO)CCN(Cc3ccc4c(c3)CCO4)CC2)cc1,n,n,n,n,u,n
COCCCNC(=O)C1CCN(C(=O)c2cc3sccc3n2Cc2ccc(Cl)cc2)CC1,21µM,x,x,13µM,x,n
CC1Sc2ccc(C(=O)OCC(=O)NCc3ccccc3)cc2NC1=O (stereo unspecified),x,x,x,x,x,n
COc1cc(/C=N/NC(=O)c2ccc3c(c2)OCCO3)c(Br)c(Br)c1O,u,n,n,n,n,n
CCOC(=O)c1ccccc1NC(=O)c1ccc(Cl)c(S(=O)(=O)N2CCOCC2)c1,16µM,x,x,u,n,n
COc1ccccc1CNC(=O)COc1ccc2c(=O)c(Oc3ccccc3)c(C)oc2c1,x,x,x,x,x,n
N#Cc1ccccc1OCCCN1CCC(Cc2ccccc2)CC1,16µM,x,x,u,u,n
Cc1ccc(CSc2nc3ccsc3c(=O)n2Cc2ccccn2)cc1,16µM,n,n,u,u,n
CCCn1ccc2c(OCC(=O)NCc3ccccc3Cl)cccc2c1=O,23µM,x,x,u,x,n
Cc1ccc(NC(=O)c2cccc(S(=O)(=O)N(C)c3ccccc3)c2)cc1S(=O)(=O)N1CCOCC1,23.1µM,n,n,23.1µM,n,n
Nc1nnc(SCC(=O)c2ccccc2)s1,n,n,n,n,n,n
COc1ccccc1N1CCN(C(=O)CCn2c(=O)[nH]c3ccsc3c2=O)CC1,n,n,n,n,n,n
COc1ccc(N2CCN(C(=O)c3ccc(NS(=O)(=O)c4ccc(F)cc4)cc3)CC2)cc1,u,n,u,u,n,n
Cc1c(CC(=O)O)c(=O)oc2c(C)c(OCc3ccccc3F)ccc12,x,x,x,x,x,n

# From PubChem
